The results in this text go back to PubChem BioAssay (Tox21).

Molecules are shown by their SMILES. Results filed as inconclusive are left out. A number with no mark means an inactive call. The source made the active and inactive calls. The call rests on the fitted dose curve; in most records, active means well fitted cell-killing curve with a large enough effect in the repeat runs; inconclusive means weak or mixed curves, or effect the other way; inactive means flat fitted curve, though single readings scatter.
On the % scale 0 is the no-effect control and ±100 the full control effect; potency means the concentration at half of the fitted maximal effect.

A short description of the assay: qHTS RealTime-Glo MT Cell Viability Assay in HEK293 cells - 40 hour (AID 1224874). Further: nearly all actives have a fitted effect of over 50% in size. The note with it: RealTime-Glo luminescence; max response: active compounds read low. The essentials: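 Viable HEK293 cells reduce a cell-permeant prosubstrate; the product diffuses out and is consumed by NanoLuc in the medium to give light. Compounds went in after a 5 h incubation and plates were read over the treatment course.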
(In qHTS, concentration-response curves come from the screen itself.)
On to `CCc1c(Br)c(Br)c(Br)c(Br)c1Br`, for which the max response was 4.82%.

As for `COc1cccc(O)c1`, the max response was 11.4%.

In the case of `CCCCOC(=O)C(C)CC` (stereo not given), the max response is 1.36%.

Turning to `CCOC(=O)COc1ccc(C)cc1`, the max response was 0.285%.

As for `CCCCN(C)C`, the max response was 1.09%.

As to `[O]=[Zr]`, the max response was 1.9%.

For `Cc1cnccn1`, the max response was 8.17%.

With `OCCCS`, the max response was 7.88%.

As to `O=C(O)CCn1c2c(c3ccccc31)C[C@H](NS(=O)(=O)c1ccc(F)cc1)CC2`, the max response was 8.69%.

Turning to `Brc1ccccn1`, the max response is -0.513%.

As to `O=C1C=CC(=O)N1c1ccccc1`, the Potency is 11 µM (active).

As for `COc1cc(C(=O)NS(=O)(=O)c2ccccc2C)ccc1Cc1cn(C)c2ccc(NC(=O)OC3CCCC3)cc12`, the max response is -0.13%.

Turning to `CCCCCCCCCCCCCc1ccccc1`, the max response is -7.71%.

`NCCCCCCNCCCCCCN`: the max response is -6.12%.

In the case of `Cc1cccc(Br)c1`, the max response is 0.0661%.

As to `CC(C)CCOCCC(C)C`, the max response is 7.57%.

For the molecule `CCc1cccc(C)c1`, the max response is -0.877%.

Take `Cc1cccc(C)n1`: the max response is -0.971%.

Regarding `c1cc2c3c(c1)ccc1cccc(c13)C2`, the max response is -20.7%.

For the molecule `Clc1cccnc1`, the max response is 0.202%.

Turning to `Cc1ccc(O)cn1`, the max response was -9.02%.

Turning to `O=S(O)O`, the max response is 7.9%.

On to `C[Si](C)(C)Cl`, for which the max response is 8.44%.

`CCOCN(C(=O)CS(=O)(=O)O)c1c(C)cccc1CC`: the max response was 8.02%.

On to `Cc1c(-c2ccc(O)cc2)n(Cc2ccc(OCCN3CCCCCC3)cc2)c2ccc(O)cc12`, for which the Potency is 3.38 µM (active).
